Screens as filed in PubChem.
SENP7 block: SENP7 protease inhibitors, primary screen, biochemical, luminescence, uHTS; AID 434973, 2010; inhibition, % at 5 µM; 330,000 tested, 1.5% active; Sentrin-specific protease 7 (Homo sapiens), Q9BQF6; recombinant SENP7, Z-RLRGG-aminoluciferin luminescence, 40 min;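 active = inhibition above about 50% at the single test dose, limit read from the data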;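 also: plate controls were DMSO with enzyme for no effect and no enzyme buffer wells for full effect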
Target sequence (Q9BQF6 706-1050 limits assumed): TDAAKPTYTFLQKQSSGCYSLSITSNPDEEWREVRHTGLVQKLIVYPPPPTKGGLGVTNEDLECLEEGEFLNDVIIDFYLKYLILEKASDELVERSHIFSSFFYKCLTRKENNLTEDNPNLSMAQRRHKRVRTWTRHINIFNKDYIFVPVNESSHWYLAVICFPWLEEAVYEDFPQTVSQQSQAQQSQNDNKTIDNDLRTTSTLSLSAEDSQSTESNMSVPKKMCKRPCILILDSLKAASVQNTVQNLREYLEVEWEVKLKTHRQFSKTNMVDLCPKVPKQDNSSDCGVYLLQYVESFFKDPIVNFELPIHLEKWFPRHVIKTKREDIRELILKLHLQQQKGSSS
SENP6 block: SENP6 protease inhibitors, primary screen, biochemical, luminescence, uHTS. 330,000 tested, 1.8% active. inhibition, % at 10 µM. AID 2599, 2010. Sentrin-specific protease 6 (Homo sapiens), Q9GZR1. Recombinant SENP6 catalytic domain, aminoluciferin luminescence;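 active = inhibition above about 50% at the single tested dose, limit read from the data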;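 also: plate controls were DMSO wells with enzyme for no effect and DMSO wells lacking enzyme for full effect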
SENP8 block-1: SENP8 protease inhibitors, primary screen, biochemical, luminescence. Sentrin-specific protease 8 (Homo sapiens), Q96LD8. purified SENP8, Z-RLRGG-aminoluciferin cleavage. inhibition, % at 10 µM. 330,000 tested, 1.2% active. AID 2540, 2010; in the data active = inhibition above about 50%
Target sequence (Q96LD8 whole entry, looked up): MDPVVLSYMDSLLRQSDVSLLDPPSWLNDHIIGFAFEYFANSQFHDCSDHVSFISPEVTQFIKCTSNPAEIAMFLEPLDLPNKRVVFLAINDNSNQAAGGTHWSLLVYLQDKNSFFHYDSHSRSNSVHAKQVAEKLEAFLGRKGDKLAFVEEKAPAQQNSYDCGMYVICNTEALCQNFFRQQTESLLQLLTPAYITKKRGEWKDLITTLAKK
EBI2 antag: EBI2 receptor antagonists, beta-arrestin recruitment, primary screen, cell-based, luminescence, 7a,25-OHC stimulation, uHTS; G-protein coupled receptor 183 (Homo sapiens), P32249; 7a,25-OHC stimulated; inhibition, % at 5 µM; 360,000 tested, 0.81% active; in the data active = inhibition above about 38%;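 also: enzyme fragment complementation signal reports receptor beta-arrestin coupling in cells; 0% = agonist plus DMSO wells and 100% = wells without agonist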
AHR act: AHR activators, primary screen, cell-based, luminescence, luciferase reporter, human; Aryl hydrocarbon receptor (Homo sapiens), P35869; AHR-responsive luciferase reporter cells; activation, % at 5 µM; 320,000 tested, 2.5% active; AID 2796, 2010; in the data active = activation above about 47%;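 also: 0% = vehicle wells and 100% = reference agonist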
SENP8 block-2: human SENP8 protease inhibitors, primary screen, biochemical, fluorescence, Nedd8 protein substrate, uHTS. recombinant SENP8. 360,000 tested, 0.64% active. inhibition, % at 20 µM; in the data active = inhibition mostly above about 40%, no sharp cut-off; inactive = mostly below about 27%
Starred values were filed as active, the others as inactive; nt = no result shown. This is a sample that favours compounds with a hit; in the whole collection about 5% have one here.

SMILES	SENP7 block	SENP6 block	SENP8 block-1	EBI2 antag	AHR act	SENP8 block-2
COc1ccc(C)cc1NC(=O)CCN1CC(C)OC(C)C1 (stereo unspecified)	-14	5	-9	-6	1	11
Cc1ccc(C(=O)N/C(=C\c2ccc(-c3ccccc3[N+](=O)[O-])o2)C(=O)NCCN(C)C)cc1	5	30	21	-2	52*	-9
O=C1CN(C(=O)CN2CCOCC2)C(c2ccccc2)c2cc(Br)ccc2N1 (stereo unspecified)	-2	5	3	-1	57*	14
O=C(Nc1ccccc1Oc1ccccc1)c1cc([N+](=O)[O-])ccc1Cl	8	-2	0	-2	108*	13
CC(C)CCNC(=O)C1(C)CCN1Cc1ccc(-c2ccccn2)cc1 (stereo unspecified)	nt	nt	nt	-50	nt	22
CSc1ccc(CN2CCN(C3CCCC3)C(CCO)C2)cc1 (stereo unspecified)	1	5	5	0	0	7
O=C(Nc1ccc(Cl)cc1)Nc1ccc2c(c1)OCO2	32	3	-18	-5	59*	-30
Cc1ccc(N2C(=O)[C@@H]3[C@H](C2=O)[C@H]2C=CC=NN2[C@@H]3C(=O)Nc2ccc(Cl)cc2)cc1	17	-9	5	3	19	28
CCCCN(C)CCNC(=O)c1cc2c(-c3ccccc3F)nn(C)c2s1	-1	-10	4	1	18	-110
NS(=O)(=O)c1ccc(NC(=O)c2cccc(Cl)c2)cc1	0	-8	-1	-6	4	10
Cc1ccc(N=Nc2c(C)[nH]n(-c3ccccc3)c2=O)cc1Br	1	3	14	9	22	24
Cc1ccc(NCc2ccco2)cc1C	7	13	-5	8	7	-1
O=C1NC[C@@H](CCCCN2C[C@H](Cc3ccc(O)cc3)N(CCc3ccccc3)C(=O)C2=O)N(Cc2ccccc2)C1=O	nt	nt	nt	-2	nt	12
Oc1ccccc1N=Cc1ccc[nH]1	12	14	8	-1	24	41*
CN(C)S(=O)(=O)Oc1ccsc1C(=O)Nc1ccc(C(F)(F)F)cc1	-6	1	1	8	55*	0
Cn1c(=O)cc(OCCCC(=O)Nc2cccc(Cl)c2)c2ccccc21	nt	nt	nt	-4	nt	1
Cc1cccc(C)c1N1C(=O)CC(Sc2ccccc2N)C1=O (stereo unspecified)	nt	nt	nt	4	nt	29
O=C1CN(C(=O)CSc2nc(-c3ccccc3)cs2)c2ccccc2N1	3	5	10	-6	58*	1
Nc1nc(-c2ccc(Cl)cc2)nc(-c2ccc(Cl)cc2)n1	1	-11	-2	-1	70*	15
CCOc1cc(C(=O)OCc2ccc([N+](=O)[O-])cc2)ccc1OCC(=O)N1CCOCC1	-6	-1	-9	-6	-1	13
O=c1oc(-c2ccc([N+](=O)[O-])cc2)nc2ccc(O)cc12	100*	95*	95*	-11	2	7
Cc1ccc(C2=NN=C(NC(=O)CSc3nnc4c5ccccc5n(C)c4n3)SC2)cc1	11	19	0	-2	77*	18
O=C(N/N=C/c1c[nH]c2ccccc12)c1sc2ccccc2c1Cl	36	65*	52*	4	50*	9
CCN=c1scc(C)n1/N=C/c1cc(Br)c(O)c(OC)c1	9	-8	-6	2	49*	-109
CC1CCCN(C(=O)COc2ccc(-c3ccccc3)cc2)C1 (stereo unspecified)	34	45	10	9	-5	11
SMILES	SENP7 block	SENP6 block	SENP8 block-1	EBI2 antag	AHR act	SENP8 block-2
Cc1sc(NC(=O)c2cc(-c3ccc(Cl)cc3)nc3ccccc23)c(C(N)=O)c1C	-15	-22	-7	-5	23	6
COCc1ccc(-c2c(-c3ccccc3OC)sc3cc4c(cc23)OCO4)cc1	-9	0	4	6	51*	-111
C#CCOCCOCCOCCNc1nc(N2CCN(C(=O)[C@H](Cc3cc4ccccc4[nH]3)n3cc([C@@H](N)C(C)CC)nn3)CC2)nc(N2CCN(C(=O)[C@H](Cc3cc4ccccc4[nH]3)n3cc([C@@H](N)CC(C)C)nn3)CC2)n1 (stereo partly specified)	0	-23	-12	nt	4	nt
CC(C)C(=O)Nc1ccc(NC(=O)c2ccc3c(c2)OCO3)cc1	33	14	-10	-11	-11	9
O=C(c1cnn(C(=O)COc2ccc(Cl)cc2)c1)c1ccccc1O	-2	3	2	-8	3	-19
Cc1cccc(NCc2ccc(O)c3ncccc23)c1C	-3	-7	2	-8	3	11
O=C(Nc1nccs1)c1ncc(Cl)c(Cl)c1Cl	4	11	7	-10	47*	11
O=C(N/N=C/c1c[nH]c2ccccc12)c1cc(Br)ccc1O	-3	-24	1	-2	77*	-216
Cc1nc(NC(=O)c2ccco2)sc1C(=O)O	nt	nt	nt	-2	8	-32
COCCCNC(=O)Cc1c(C)c2cc3c(cc2oc1=O)OC(C)(C)CC3	-2	-12	-2	-14	1	-268
Cc1ccc(CNC(=O)c2ccc(Cn3cc(-c4ccc(C)cc4)nc3-c3ccncc3)cc2)cc1	32	32	36	71*	14	-488
Cc1noc(C)c1COc1ccc(C(=O)NNC(=O)c2ccccc2O)cc1	-12	-18	-14	-4	27	-14
O=C1C(c2c(O)[nH]c3ccccc23)=Nc2ccccc21	-9	6	3	-9	60*	21
COc1cccc(C(C)(O)c2nc(-c3cnc4ccccc4c3)cs2)c1 (stereo unspecified)	nt	nt	nt	16	nt	-27
Cc1cc(NC(=O)c2ccccc2)cc(NC(=O)c2ccccc2)c1C	-18	-21	-8	-5	78*	2
C=CCOC(=O)C1=C(C)NC(=O)NC1c1ccc2c(c1)OCO2 (stereo unspecified)	1	-25	6	2	1	10
COc1cc(NC(=O)CSc2nnc3c(C)cc4c(C)ccc(C)c4n23)c(C(=O)O)cc1OC	0	6	4	-1	0	-12
Cc1[nH]nc(N)c1N=Nc1ccc(Br)cc1	-16	-38	-30	nt	68*	nt
CCOc1ccc(/C=C2/SC(=S)N(n3c(C)ccc3C)C2=O)cc1	-7	2	-4	15	8	41*
CC1CCCC(C)N1C(=O)Cc1ccccc1 (stereo unspecified)	5	-2	-8	-6	-1	6
NNC(=O)COc1ccc2oc3c(c2c1)CCCC3	-3	-25	-4	-5	68*	4
CCN(CC)c1ccc(/C=N/NC(=O)c2ccc(Br)o2)cc1	49	70*	34	29	88*	-292
CN(CCC#N)C(=O)CC(Cc1ccccc1)C1CCOC(C)(C)C1 (stereo unspecified)	0	-13	-7	-7	2	7
